Data on 22 compounds can be found in PubChem BioAssay (EPA / NIEHS).

Each structure is given as a SMILES string. Several values for one entry are separate records, joined by “and”; a condition that tells them apart may be missing. Identical values can stand only once. Results filed as inconclusive are left out. Activity calls are given as the source filed them. The calls were made as follows: active = hit-call score of the fitted dose curve at least 0.9, where 1 is the maximum; inconclusive = response in the unintended direction; inactive = score below 0.9.

Chain of rat CYP2C13, Cyp2c13 (gene 171521) (P20814 whole entry, looked up): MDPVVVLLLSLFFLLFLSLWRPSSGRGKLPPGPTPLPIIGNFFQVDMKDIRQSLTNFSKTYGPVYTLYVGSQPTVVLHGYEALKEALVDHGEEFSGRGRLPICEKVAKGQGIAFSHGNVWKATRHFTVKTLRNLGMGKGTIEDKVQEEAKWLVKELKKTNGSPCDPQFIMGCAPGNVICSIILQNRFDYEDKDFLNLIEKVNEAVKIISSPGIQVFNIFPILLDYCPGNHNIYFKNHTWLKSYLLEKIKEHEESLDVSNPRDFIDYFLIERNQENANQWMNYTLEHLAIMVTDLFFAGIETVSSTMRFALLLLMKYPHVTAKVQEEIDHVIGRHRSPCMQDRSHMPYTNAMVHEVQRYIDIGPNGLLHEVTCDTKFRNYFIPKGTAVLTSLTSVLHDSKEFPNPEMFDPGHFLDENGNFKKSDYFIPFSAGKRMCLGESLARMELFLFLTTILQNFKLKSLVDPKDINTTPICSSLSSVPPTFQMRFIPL
Chain of rat CYP2C12, Cyp2c12 (gene 25011) (P11510 whole entry, looked up): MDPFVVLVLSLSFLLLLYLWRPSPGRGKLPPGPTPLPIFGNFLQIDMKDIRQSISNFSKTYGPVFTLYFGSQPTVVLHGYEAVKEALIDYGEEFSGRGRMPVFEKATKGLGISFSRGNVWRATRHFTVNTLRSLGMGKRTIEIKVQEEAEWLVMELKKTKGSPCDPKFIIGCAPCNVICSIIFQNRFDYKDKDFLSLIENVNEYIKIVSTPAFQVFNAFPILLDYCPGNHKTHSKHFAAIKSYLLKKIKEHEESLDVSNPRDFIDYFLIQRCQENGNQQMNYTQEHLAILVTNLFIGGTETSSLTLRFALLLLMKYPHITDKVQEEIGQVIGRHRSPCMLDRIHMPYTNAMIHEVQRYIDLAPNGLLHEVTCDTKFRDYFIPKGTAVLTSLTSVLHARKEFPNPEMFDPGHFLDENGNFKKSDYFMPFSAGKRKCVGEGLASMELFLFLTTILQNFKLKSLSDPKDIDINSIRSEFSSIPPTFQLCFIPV

One experiment has as its target rat CYP2C12, Cyp2c12 (gene 25011) (UniProt P11510). Nature of the experiment: NVS_ADME_rCYP2C12: NovaScreen (NVS) CYP450-related Enzyme Activity (ADME) Assay for rat CYP2C12 (AID 2283119). On the procedure: NVS_ADME_rCYP2C12 is a biochemical, single-readout assay that uses extracted gene-proteins in a cell-free assay. Measurements were taken 0.5 hour after chemical dosing in a 96-well plate.NVS_ADME_rCYP2C12 is one of one assay component(s) measured or calculated from the NVS_ADME_rCYP2C12 assay. It is designed to make measurements of enzyme activity, a form of enzyme reporter, as detected with fluorescence intensity signals by Fluorescence technology.Data from the assay component NVS_ADME_rCYP2C12 was analyzed into 1 assay endpoint. This assay endpoint, NVS_ADME_rCYP2C12, was analyzed in the positive analysis fitting direction relative to Acetonitrile as the negative control and baseline of activity. Using a type of enzyme reporter, loss-of-signal activity can be used to understand changes in the enzymatic activity as they relate to the gene Cyp2c12. Furthermore, this assay endpoint can be referred to as a primary readout, because this assay has produced multiple assay endpoints where this one serves a enzymatic activity function. To generalize the intended target to other relatable targets, this assay endpoint is annotated to the cyp intended target family, where the subfamily is xenobiotic metabolism.
Binding assays used specific radioligands (tritiated, iodinated) with non-radioactive competitive displacement ligands in agonist or antagonist protocols (as indicated) and various reference compounds and inhibitors to titrate specific binding to receptors and transporters. Most enzyme assays (CYPs, kinases, phosphatases, proteases, HDACs) used recombinant protein and specific substrates (fluorescence mostly, some colorimetric and radioactive) and inhibitors, followed by a biochemical separation of substrate and product. All assays for the biochemical HTS were initially run in duplicate at a single concentration (10 uM for CYP450 assays and 25 uM for all others). […] Each assay was run with positive and negative controls, and concurrent controls on every plate. The follow-up (secondary) screen tested active chemical-pairs in concentration series, as well as a few additional assays not tested in the primary screen, some selected negative inactives, and several cases re-run in the concentration series for confirmatory purposes.
In general, AC50 refers to the concentration giving half of the maximal activity seen. For `OC(c1ccc(Cl)cc1)(c1cncnc1)c1ccccc1Cl` (stereo unspecified), the AC50 is 3990 nM (active).

Turning to `CN(C)C(=S)SSC(=S)N(C)C`, the AC50 was 1980 nM (active).

On to `CC1COC(Cn2cncn2)(c2ccc(Oc3ccc(Cl)cc3)cc2Cl)O1` (stereo unspecified), for which the AC50 is 1080 nM (active).

On to `CCCN(CCC)c1c([N+](=O)[O-])cc(S(N)(=O)=O)cc1[N+](=O)[O-]`, for which the AC50 is 3080 nM (active).

`CS/C(C)=N/OC(=O)N(C)SN(C)C(=O)O/N=C(\C)SC`: the AC50 is 1120 nM (active).

On to `CCOC(=O)CC(SP(=S)(OC)OC)C(=O)OCC` (stereo unspecified), for which the AC50 is 6050 nM (active).

On to `CCOP(=S)(OCC)SCn1c(=O)oc2cc(Cl)ccc21`, for which the AC50 is 2170 nM (active).

As to `COc1ccc(C(c2ccc(OC)cc2)C(Cl)(Cl)Cl)cc1`, the outcome was inactive.

Take `N#CC(CCc1ccc(Cl)cc1)(Cn1cncn1)c1ccccc1` (stereo unspecified): the AC50 is 250 nM (active).

A further experiment relates to rat CYP2C6, gene 293989. The experiment in a line: NVS_ADME_rCYP2C6: NovaScreen (NVS) CYP450-related Enzyme Activity (ADME) Assay for rat CYP2C6 (AID 2283120). The procedure, abridged: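 Cell-free recombinant rat CYP2C6 with fluorogenic substrate, read by fluorescence 1 h after dosing; acetonitrile as negative control. Primary screen at 10 uM in duplicate, actives then in concentration-response up to 20 uM.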
For `OC(c1ccc(Cl)cc1)(c1cncnc1)c1ccccc1Cl` (stereo unspecified), the AC50 was 1390 nM (active).

Regarding `CN(C)C(=S)SSC(=S)N(C)C`, the AC50 is 1280 nM (active).

On to `CC1COC(Cn2cncn2)(c2ccc(Oc3ccc(Cl)cc3)cc2Cl)O1` (stereo unspecified), for which the AC50 was 1560 nM (active).

Regarding `CCCN(CCC)c1c([N+](=O)[O-])cc(S(N)(=O)=O)cc1[N+](=O)[O-]`, the AC50 was 7630 nM (active).

On to `CS/C(C)=N/OC(=O)N(C)SN(C)C(=O)O/N=C(\C)SC`, for which the AC50 was 3630 nM (active).

`CCOC(=O)CC(SP(=S)(OC)OC)C(=O)OCC` (stereo unspecified): the AC50 was 50.1 nM (active).

Take `CCOP(=S)(OCC)SCn1c(=O)oc2cc(Cl)ccc21`: the AC50 was 336 nM (active).

On to `COc1ccc(C(c2ccc(OC)cc2)C(Cl)(Cl)Cl)cc1`, for which the AC50 was 9600 nM (active).

`N#CC(CCc1ccc(Cl)cc1)(Cn1cncn1)c1ccccc1` (stereo unspecified): the AC50 is 1440 nM (active).

`CO/C=C(/C(=O)OC)c1ccccc1Oc1cc(Oc2ccccc2C#N)ncn1`: the AC50 was 2120 nM (active).

Consider `CCCC1COC(Cn2cncn2)(c2ccc(Cl)cc2Cl)O1` (stereo unspecified), for which the AC50 is 2450 nM (active).

The next experiment concerns the target rat CYP2C13, Cyp2c13 (gene 171521) (UniProt P20814). Nature of the experiment: NVS_ADME_rCYP2C13: NovaScreen (NVS) CYP450-related Enzyme Activity (ADME) Assay for rat CYP2C13 (AID 2283121). The procedure, abridged:
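Recombinant rat CYP2C13 with fluorogenic substrate, 0.75 h cell-free incubation; primary screen in duplicate at 10 uM, actives followed in concentration series. Fluorescence loss relative to acetonitrile control indicates inhibition.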
Regarding `CN(C)C(=S)SSC(=S)N(C)C`, the AC50 was 0.991 µM (active).

In the case of `CC1COC(Cn2cncn2)(c2ccc(Oc3ccc(Cl)cc3)cc2Cl)O1` (stereo unspecified), the AC50 is 1.43 µM (active).

Turning to `O=C(Nc1ccccc1)Nc1ccnc(Cl)c1`, the AC50 was 10 µM (active).

Take `CCOC(=O)CC(SP(=S)(OC)OC)C(=O)OCC` (stereo unspecified): the AC50 was 8.12 µM (active).

In the case of `CCOP(=S)(OCC)SCn1c(=O)oc2cc(Cl)ccc21`, the AC50 was 2.09 µM (active).

Consider `COc1ccc(C(c2ccc(OC)cc2)C(Cl)(Cl)Cl)cc1`, for which the result was inactive.

Regarding `CON(C)C(=O)Nc1ccc(Cl)c(Cl)c1`, the AC50 is 8.64 µM (active) and 6.6 µM (active).

Turning to `CNC(=S)S`, the outcome was inactive.

The target in another experiment is rat CYP2D1, Cyp2d1 (gene 266684) (UniProt P10633). The experiment in a line: NVS_ADME_rCYP2D1: NovaScreen (NVS) CYP450-related Enzyme Activity (ADME) Assay for rat CYP2D1 (AID 2283122). The procedure, abridged: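 Cell-free fluorescence enzyme-activity assay on extracted rat CYP2D1 protein, read 0.75 h after dosing. Primary screen in duplicate at 10 uM; qualifying chemicals then run in concentration-response to 20 uM max, loss-of-signal versus acetonitrile baseline.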
Chain of rat CYP2D1, Cyp2d1 (gene 266684) (P10633 whole entry, looked up): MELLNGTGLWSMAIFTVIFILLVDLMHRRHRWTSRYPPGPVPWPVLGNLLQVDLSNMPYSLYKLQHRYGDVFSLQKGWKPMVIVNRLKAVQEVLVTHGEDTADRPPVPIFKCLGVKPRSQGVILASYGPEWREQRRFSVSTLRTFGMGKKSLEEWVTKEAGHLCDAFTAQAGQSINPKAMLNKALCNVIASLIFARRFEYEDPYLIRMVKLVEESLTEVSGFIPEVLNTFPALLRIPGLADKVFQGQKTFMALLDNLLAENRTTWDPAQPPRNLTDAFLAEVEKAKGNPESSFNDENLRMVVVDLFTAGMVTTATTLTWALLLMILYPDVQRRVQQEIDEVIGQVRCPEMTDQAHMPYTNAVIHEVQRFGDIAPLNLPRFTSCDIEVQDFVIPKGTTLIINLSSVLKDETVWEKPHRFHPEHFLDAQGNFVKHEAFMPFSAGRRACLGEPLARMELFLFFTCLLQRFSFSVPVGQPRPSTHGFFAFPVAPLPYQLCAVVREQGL
As to `C=CCC1=C(C)[C@@H](OC(=O)[C@@H]2[C@@H](C=C(C)C)C2(C)C)CC1=O`, the AC50 was 1050 nM (active).

For `OC(c1ccc(Cl)cc1)(c1cncnc1)c1ccccc1Cl` (stereo unspecified), the AC50 is 7230 nM (active).

For `CC1COC(Cn2cncn2)(c2ccc(Oc3ccc(Cl)cc3)cc2Cl)O1` (stereo unspecified), the AC50 was 685 nM (active).

`Cc1ccc(-c2c(Cl)nc(C#N)n2S(=O)(=O)N(C)C)cc1`: the AC50 was 13000 nM (active).

As for `O=C(Nc1ccccc1)Nc1ccnc(Cl)c1`, the AC50 was 10000 nM (active).

Consider `CCOP(=S)(OCC)SCn1c(=O)oc2cc(Cl)ccc21`, for which the AC50 was 7170 nM (active).

With `CO/C=C(/C(=O)OC)c1ccccc1Oc1cc(Oc2ccccc2C#N)ncn1`, the AC50 is 5450 nM (active).

As to `CCCC1COC(Cn2cncn2)(c2ccc(Cl)cc2Cl)O1` (stereo unspecified), the AC50 was 6880 nM (active).

Turning to `COC(=O)N(OC)c1ccccc1COc1ccn(-c2ccc(Cl)cc2)n1`, the compound was called inactive.

For the compound `CCOC(=O)C(Cl)Cc1cc(-n2nc(C)n(C(F)F)c2=O)c(F)cc1Cl` (stereo unspecified), the compound was classed as inactive.

In a further experiment the test system is rat CYP3A1, gene 25642. Nature of the experiment: NVS_ADME_rCYP3A1: NovaScreen (NVS) CYP450-related Enzyme Activity (ADME) Assay for rat CYP3A1 (AID 2283126). The gist of the method: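 Cell-free recombinant CYP assay with fluorescent substrate, read 0.5 h after dosing. Screened at 10 uM in duplicate, hits at up to 20 uM in concentration-response; loss of signal versus acetonitrile baseline.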
Regarding `OC(c1ccc(Cl)cc1)(c1cncnc1)c1ccccc1Cl` (stereo unspecified), the AC50 was 2.92 µM (active).

`COP(=S)(OC)Oc1nc(Cl)c(Cl)cc1Cl`: the result was inactive.

For `CN(C)C(=S)SSC(=S)N(C)C`, the AC50 is 3.2 µM (active).

Regarding `CC1COC(Cn2cncn2)(c2ccc(Oc3ccc(Cl)cc3)cc2Cl)O1` (stereo unspecified), the AC50 is 0.628 µM (active).

Consider `Cc1ccc(-c2c(Cl)nc(C#N)n2S(=O)(=O)N(C)C)cc1`, for which the AC50 is 2.88 µM (active).

With `CCCN(CCC)c1c([N+](=O)[O-])cc(S(N)(=O)=O)cc1[N+](=O)[O-]`, the AC50 was 1.24 µM (active).

In the case of `CCCCNC(=O)OCC#CI`, the AC50 is 1.46 µM (active) and 4.29 µM (active).

For the compound `CCON=C(CC)C1=C(O)CC(c2c(C)cc(C)cc2C)CC1=O` (stereo unspecified), the AC50 was 4.22 µM (active).

On to `CCOC(=O)CC(SP(=S)(OC)OC)C(=O)OCC` (stereo unspecified), for which the AC50 is 1.88 µM (active).

`CCOP(=S)(OCC)SCn1c(=O)oc2cc(Cl)ccc21`: the AC50 was 1.16 µM (active).

As to `COc1ccc(C(c2ccc(OC)cc2)C(Cl)(Cl)Cl)cc1`, the compound was classed as inactive.

`N#CC(CCc1ccc(Cl)cc1)(Cn1cncn1)c1ccccc1` (stereo unspecified): the AC50 is 0.449 µM (active).

As for `CO/C=C(/C(=O)OC)c1ccccc1Oc1cc(Oc2ccccc2C#N)ncn1`, the AC50 is 5.8 µM (active).

Consider `CCCC1COC(Cn2cncn2)(c2ccc(Cl)cc2Cl)O1` (stereo unspecified), for which the AC50 was 2.08 µM (active).

With `CON(C)C(=O)Nc1ccc(Cl)c(Cl)c1`, the result was inactive.

For `COc1nc(C)nc(NC(=O)NS(=O)(=O)c2ccccc2CCC(F)(F)F)n1`, the AC50 is 7.5 µM (active) and 7.14 µM (active) and 7.37 µM (active).

As for `CNC(=S)S`, the call was inactive.

`COC(=O)N(OC)c1ccccc1COc1ccn(-c2ccc(Cl)cc2)n1`: the AC50 is 1.29 µM (active).
